Records with an inconclusive call do not appear. Active and inactive are the calls of the source. The call rests on the fitted dose curve; in most records, active means well fitted curve in the direction sought with a large enough effect; inconclusive means small, poorly fitted or top-dose-only effect, or another doubt; inactive means no such curve, though single readings can be large; an effect the other way counts as inactive or inconclusive. Where a SMILES comes first, the peptide text is derived from it. [ ]: non-standard residue; d: D form. pGlu = O=C1CC[C@@H](C(=O)O)N1
What was measured:
[1] = qHTS of pediatric cancer cell lines to identify multiple opportunities for drug repurposing: Primary screen for TC32 cells (AID 1347089); conditions: TC32 Ewing sarcoma viability, CellTiter-Glo luminescence, 48 h; series mostly up to 45.8 µM; further: nearly all actives have a fitted effect of over 60% in size
Summary of the method: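 TC32 cells, 500-1,000/well in growth medium, compound-treated 48 h at 37 °C; viability from CellTiter-Glo luminescence. Primary screen: MIPE 11-point (0.78 nM–46 µM final), NPC 8-point (0.59 nM–46 µM final); confirmatory at 11-point dilutions.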

[2] = qHTS of pediatric cancer cell lines to identify multiple opportunities for drug repurposing: Primary screen for DAOY cells (AID 1347090); conditions: DAOY medulloblastoma viability, CellTiter-Glo luminescence, 48 h; series mostly up to 46 µM; further: nearly all actives have a fitted effect of over 55% in size
Summary of the method: (§1)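 Viability measured as metabolically active cells via CellTiter-Glo luminescence following 48 hours of compound exposure, 11-point dilutions in confirmatory testing. 500-1,000 cells/well plated 5 hours before dosing; controls were DMSO and 2.3 µM bortezomib.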

[3] = qHTS of pediatric cancer cell lines to identify multiple opportunities for drug repurposing: Primary screen for SJ-GBM2 cells (AID 1347091); conditions: SJ-GBM2 viability, CellTiter-Glo luminescence, 48 h; series mostly up to 46 µM
Summary of the method: as §1

[4] = qHTS of pediatric cancer cell lines to identify multiple opportunities for drug repurposing: Primary screen for A673 cells (AID 1347092); conditions: A673 Ewing sarcoma viability, CellTiter-Glo ATP luminescence, 48 h; series mostly up to 46 µM; further: nearly all actives have a fitted effect of over 45% in size
Summary of the method: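 A673 cells (500-1,000 cells/well) were treated 48 hours at 37 degrees C with compounds at 11-point (0.78 nM to 46 µM) or 8-point (0.59 nM to 46 µM) dilutions. Viability read by CellTiter-Glo luminescence; concentration-response curves fitted.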

[5] = qHTS of pediatric cancer cell lines to identify multiple opportunities for drug repurposing: Primary screen for BT-37 cells (AID 1347094); conditions: BT-37 viability, CellTiter-Glo luminescence, 48 h; series mostly up to 57.3 µM
Summary of the method: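 Luminescence from CellTiter-Glo served as readout of metabolically active cells after 48 h compound exposure. Titrations: MIPE 11-point, from 0.78 nM; NPC 8-point, from 0.59 nM (final). Concentration-response curves came straight from the primary screen.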

[6] = qHTS of pediatric cancer cell lines to identify multiple opportunities for drug repurposing: Primary screen for SK-N-MC cells (AID 1347093); conditions: SK-N-MC viability, CellTiter-Glo luminescence, 48 h; series mostly up to 46 µM
Summary of the method: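 Metabolically active cells were quantified by ATP-dependent luminescence (CellTiter-Glo, 15 min at room temperature) following 48 h treatment. Cells had been plated at 500-1,000 per well and settled for 5 h beforehand.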

Measured: Potency

CCOCCn1c(C2CCN(CCc3ccc(C(C)(C)C(=O)O)cc3)CC2)nc2ccccc21
not listed: [6]
inactive: all other assays above

CCNC(=O)[C@@H]1CCCN1C(=O)[C@H](CCCN=C(N)N)NC(=O)[C@H](CC(C)C)NC(=O)CNC(=O)[C@H](Cc1ccc(O)cc1)NC(=O)[C@H](CO)NC(=O)[C@H](Cc1c[nH]c2ccccc12)NC(=O)[C@H](Cc1cnc[nH]1)NC(=O)[C@@H]1CCC(=O)N1 ([pGlu]HWSYGLRP-NHEt)
inactive: all assays above

Cc1cnc(NS(=O)(=O)c2ccc(N)cc2)nc1
not listed: [6]
inactive: all other assays above

c1ccc2occc2c1
not listed: [6]
inactive: all other assays above

COc1ccc(OC(=O)N(CC(=O)O)Cc2ccc(OCCc3nc(-c4ccccc4)oc3C)cc2)cc1
not listed: [6]
inactive: all other assays above

COc1ccccc1N1CCN(CC(O)COc2cc(OC)c(OC)c(OC)c2)CC1 (stereo unspecified)
not listed: [6]
inactive: all other assays above

O=C(OCCN1CCOCC1)c1cccnc1Nc1cccc(C(F)(F)F)c1
not listed: [6]
inactive: all other assays above

CCCCC(CC)COC(=O)c1ccccc1C(=O)O (stereo unspecified)
not listed: [6]
inactive: all other assays above

OCCOCCN1CCN(C(c2ccccc2)c2ccc(Cl)cc2)CC1 (stereo unspecified)
not listed: [6]
inactive: all other assays above

NCC(=O)O
not listed: [6]
inactive: all other assays above
